Compound activity (PubChem)
CF NFkB inh = cystic fibrosis NF-kB activation inhibition; KKLEB NF-kB-GFP reporter, PAF-induced, GFP fluorescence overnight; 0.86% of 360,000 active; inhibition, % at 5 µM;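 active means at least 50% inhibition at 5 µM, scaled per plate between neutral and stimulator controls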;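 further: PAF is a Pseudomonas aeruginosa culture filtrate used as stimulus; plate controls were PAF-stimulated DMSO wells for no effect and unstimulated DMSO wells for full effect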
TROY signal inh = blocks TROY-dependent signaling in reporter cells. Q293 LMP1-TROYcd NF-kB luciferase reporter, 4 h. inhibition, % at 10 µM. 0.98% of 360,000 active. AID 1347056;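 active means compounds whose plate-normalised and pattern-corrected inhibition of the luciferase reporter signal at the single screening dose is 50% or more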
TWEAK-Fn14 inh = blocks TWEAK-Fn14 interaction in a reporter cell assay. TWEAK-stimulated Fn14 reporter cells, luciferase luminescence, 8 h. inhibition, % at 10 µM. 2% of 360,000 active; in the data active means inhibition above about 50%
HIF-2a inh = inhibitors of HIF-2a; 0.72% of 360,000 active; 786-0 RCC cells HIF-2a reporter, luciferase luminescence, overnight; inhibition, % at 18.8 µM;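 active means inhibition of the luminescence signal of 40% or more relative to plate controls, in a single-dose primary screen at 18.75 µM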
KKLEB tox = counter-screen for CF NF-kB inhibitors: cytotoxicity; KKLEB CF airway cells viability, ATPlite luminescence, overnight; active compounds read low; cells stimulated with P. aeruginosa culture filtrate; activity change (cytotoxicity), % at 5 µM; 0.36% of 360,000 active;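 active means corrected activity change at or below -50% at 5 µM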
Peg3 prom inh = inhibitors of Peg3 promoter; HeLa PEG-Prom luciferase reporter, luminescence, overnight; inhibition, % at 20 µM; 1.7% of 360,000 active;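 active means inhibition of at least 50% at 20 µM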
An asterisk follows results filed as active; · = no result shown. Hits are enriched below; roughly 4% of the tested compounds scored in any of these assays.

SMILES	CF NFkB inh	TROY signal inh	TWEAK-Fn14 inh	HIF-2a inh	KKLEB tox	Peg3 prom inh
O=C(C[C@H]1C/C=C\CC[C@H](Cc2ccc(F)cc2)C(=O)O[C@@H](c2ccccc2)CNC1=O)N[C@@H](CO)Cc1ccccc1	14.1	4.2	32.0	17.4	3.6	65.5*
COC(=O)C1=C(C(=O)OC)[C@@H]2N(Cc3ccccc3)c3ccccc3[C@@]23C[C@@H](C(=O)OC)N(C(=O)c2cccs2)C3=N1	38.1	29.1	61.3*	-0.5	-15.5	81.4*
O=C(Nc1ncc(Cc2ccccc2)s1)c1cccs1	7.8	15.4	47.3	-144.4	-9.3	-155.1
N#CC1C=Cc2c(ccc3ccccc23)N1C(=O)c1ccccc1 (stereo not drawn)	42.2	-11.7	54.1*	31.9	-20.9	-140.3
Cc1ccc(-c2nc3ccccc3[nH]2)cc1NC(=S)NC(=O)c1ccccc1Br	-2.9	36.3	66.7*	-216.9	-4.4	7.2
CCOc1ccccc1NC(=O)CSc1nncc2ccccc12	15.3	-1.7	13.6	6.0	0.4	26.8
O=C(C[C@H]1CC[C@@H]2[C@H](COC[C@H](O)CN2Cc2cccc(F)c2)O1)NCc1cccc(F)c1	·	·	·	3.0	·	·
N#Cc1ccsc1NC(=O)CSc1ncnc2ccccc12	32.3	56.0*	1.2	-23.4	0.2	17.3
CN(CCc1ccccc1)C(=O)c1ccc(NC(=O)Cc2ccc(NC(=O)C3CCCN(C(=O)CCc4ccccc4)C3)cc2)cc1 (stereo not drawn)	-7.6	22.5	58.3*	-10.1	15.1	-9.7
Nc1nc(=O)n(C2CCCO2)cc1Br (stereo not drawn)	15.5	-2.9	-14.1	-6.5	-0.7	4.5
CCN(CC)c1ccc(/C=C2\C(=O)N(c3nnc(C)c(=O)[nH]3)N=C2C)cc1	-8.1	-20.4	74.8*	12.9	-3.2	12.7
C=CCc1c(OC(C)=O)c2ccccc2n(C)c1=O	12.3	14.4	54.5*	15.1	8.3	12.5
CC(C)N(C(=S)Nc1cc(S(=O)(=O)N2CCOCC2)ccc1Cl)c1ccccc1	4.5	-6.6	8.7	18.0	-2.2	8.7
CCOC(=O)c1cc(-c2c(Cl)cccc2Cl)no1	2.4	-24.4	-7.3	24.2	7.6	0.3
CC#C[C@@H](CC)c1ccc2ccn(C)c2c1	-23.5	-11.8	-9.2	-60.8	0.9	-57.5
Cc1cccc(NC(=O)c2nc[nH]c2C(=O)NCCCCCCNC(=O)c2[nH]cnc2C(=O)Nc2cccc(C)c2)c1	-24.0	8.5	32.2	5.5	2.2	45.0
CC(C)Cn1c(N)c(C(=O)CSc2ccc3c(c2)OCCO3)c(=O)n(C)c1=O	44.6	50.0	68.5*	11.1	-11.7	20.6
COc1ccc(CCNc2oc(COc3ccc(Br)cc3)nc2C#N)cc1OC	4.8	59.0*	24.9	-0.8	-4.2	35.3
Cc1[nH]nc2c1C(c1ccc(O)cc1)C1=C(CC(C)(C)CC1=O)N2 (stereo not drawn)	-11.3	-1.7	-21.1	-30.1	0.0	2.5
NC(=O)[C@@H]1CC2(CC(c3cccc(NC(=O)COc4ccc(Cl)cc4)c3)=NO2)CN1C(=O)COc1ccc(Cl)cc1 (stereo partly drawn)	6.6	46.5	81.6*	-42.5	-8.2	14.6
OC(c1cc(F)cc(Cl)c1)c1ncc(-c2cccc(C(F)(F)F)c2)[nH]1 (stereo not drawn)	9.7	16.7	23.2	3.5	-11.2	34.9
O=C(COC(=O)c1ccccc1)NC1CCCCCC1	-30.2	-40.5	-2.0	-11.8	9.7	-80.4
COc1ccc(N(C(=O)c2cccnc2)S(=O)(=O)c2ccc3c4c(cccc24)C(=O)N3C)cc1	28.7	47.1	64.2*	24.5	-12.4	26.9
CC(=O)Nc1ccc(NC(=O)COC(=O)/C(=C/c2ccccc2)n2nnnc2C)cc1	-70.1	-5.8	38.9	23.4	-1.8	0.5
CNC(=O)c1sc(N2N=C3/C(=C\c4ccccc4)CCCC3C2c2ccccc2)nc1C (stereo not drawn)	-22.9	48.1	83.6*	28.4	2.1	35.6
SMILES	CF NFkB inh	TROY signal inh	TWEAK-Fn14 inh	HIF-2a inh	KKLEB tox	Peg3 prom inh
COCCNC(=O)C1(C)CCCN(Cc2ccccc2N(C)C)C1 (stereo not drawn)	-11.0	8.4	4.7	12.7	11.6	5.0
c1ccc(/N=C2\N=C(Nc3ccccn3)c3ccccc32)nc1	1.2	-10.3	18.9	-18.5	-19.4	63.6*
Cc1ccc(NC(=O)CSCC(=O)NCc2cccc(C(F)(F)F)c2)cc1	-7.0	-26.7	-6.9	13.3	-2.7	14.4
C(=C\c1sc(Nc2ccccc2)n[n+]1-c1ccccc1)/c1ccccc1	-10.9	-50.9	-3.1	-99.6	0.1	101.2*
O=C(CCNC(=O)c1ccccc1Cl)NCCc1ccc(C(F)(F)F)cc1	-17.6	13.8	71.5*	3.7	-2.1	-5.7
Cc1ccc2c(Cl)cc(Cl)c(OCC(=O)Nc3cccc(S(=O)(=O)N(C)C)c3)c2n1	33.9	20.1	-13.8	15.5	-22.6	6.9
Nc1cc(OC(=O)c2cccs2)nn1S(=O)(=O)c1ccc(F)cc1	6.7	3.2	5.9	13.1	7.8	8.4
Cc1ccc(S(=O)(=O)N[C@@H](C)C(=O)N2CCC(C(=O)N[C@@H](Cc3ccccc3)C(=O)O)CC2)cc1	-0.3	-24.2	5.5	7.9	16.4	0.9
COc1cccc(OC)c1C(=O)Nc1ccc(S(=O)(=O)N2CCCCC2)cc1	-8.9	-8.4	12.8	15.9	4.6	0.6
Cc1ccsc1C(=O)OCC(=O)c1cc(C)n(C)c1C	-6.0	11.9	84.2*	-143.2	3.9	37.8
COc1cc(OC)c(N(C)S(=O)(=O)c2cccc(C(=O)Nc3nccs3)c2)cc1Cl	-14.0	39.2	30.8	22.4	11.9	51.1*
Cc1ccc(NN2C(=O)C=C(c3ccccc3)C2=O)cc1	38.0	-4.0	16.2	33.7	-21.6	84.8*
COC(=O)C1=C(C(=O)OC)[C@@H]2N(Cc3ccccc3)c3ccccc3[C@@]23C[C@@H](C(=O)OC)N(C(=O)c2cc(C)oc2C)C3=N1	46.1	0.9	33.5	5.3	-23.9	55.0*
Cc1nc2c(c(C)nn2-c2ccccc2)c(C)c1CCC(=O)Nc1ccc(CN2CCCC2)cc1	31.6	2.5	-30.7	23.4	-5.2	55.3*
O=C(CSc1ccc2nnc(CCNC(=O)c3ccccc3)n2n1)NCc1ccc(F)cc1	3.8	10.8	-12.6	9.0	-14.8	8.6
CN(C)S(=O)(=O)c1cccc(-n2sc3ccccc3c2=O)c1	30.4	-39.2	-13.0	-22.4	-9.0	-57.7
CCOC(=O)N1CCN(C(=O)/C(=C/c2ccc(OC)cc2)NC(=O)c2ccccc2)CC1	-14.9	12.6	1.6	3.5	2.4	8.3
O=[N+]([O-])c1ccc2nc(-c3ccc(Cl)cc3)n(OCc3ccccc3)c2c1	-23.9	55.6*	35.1	-404.8	-0.1	-184.3
CCc1cccc(CC)c1NC(=O)COC(=O)c1cccc(S(=O)(=O)N2CCc3ccccc3C2)c1	-1.4	-3.6	-1.1	6.5	3.4	-1.6
COc1ccc(C(=O)Nc2ccc(Oc3nc(C)nc4sc(-c5ccccc5)cc34)cc2)cc1OC	48.1	-17.2	1.9	-9.0	-53.3*	-1.3
O=C1CC(c2ccccc2)=NN1c1ccccc1	49.0	52.3*	-18.4	-21.1	3.7	37.0
COc1ccccc1Cc1c(-c2cccc(Br)c2)nc2ccc(Cl)cn12	22.0	-37.2	6.5	-232.4	-13.5	-159.1
CCNC(=S)Nc1ccc2c(c1)c(=O)n(C)n2Cc1cccc(C(F)(F)F)c1	4.9	-0.4	16.9	-0.6	-6.2	-1.9
CC1(C)C(/C=C/C=C/C=C/C=C2\N(CCCCS(=O)(=O)O)c3ccc4ccccc4c3C2(C)C)=[N+](CCCCS(=O)(=O)[O-])c2ccc3ccccc3c21	7.0	10.0	55.2*	5.3	26.8	30.0
Cc1ccsc1CNC(=O)C1(C)CCCN1CC(C)C (stereo not drawn)	-9.6	-2.4	17.6	17.1	-0.7	6.8
